PubChem BioAssay (Tox21)
Results filed as inconclusive are left out. Unmarked numbers belong to inactive results. Activity calls are given as the source filed them. Unless noted, calls follow the shape of the dose curve; as a rule, active = well fitted cell-killing curve with a large enough effect in the repeat runs; inconclusive = weak or mixed curves, or effect the other way; inactive = no such curve, though single readings can be large or run the other way.
% is scaled to controls: 0 for no effect and ±100 for the full control effect.

Assay: qHTS assay to identify small molecule agonists of the endoplasmic reticulum stress response signaling pathway (AID 1159516; active = well fitted activation curve with a large enough effect in the signal ratio in the repeat runs, not every such curve was filed as active; the % refers to the signal ratio)
Details: ESRE-bla HeLa, ER stress beta-lactamase reporter, 5 h; series mostly up to 61 µM; activation: at the top concentration
Summary of the method: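 For this screen, HeLa cells stably carrying beta-lactamase under the ER stress response element received test compounds, positive controls or DMSO for 5 hr at 37 C; B/G FRET substrate was then added and dual-wavelength emission recorded.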
For CC(=O)C(Cl)Cl, the “activation” value was -6.16% [at 78.8 µM]. For CSc1nc(N=[N+]=[N-])nc(NC(C)C)n1, the “activation” value was -0.154%. In the case of c1cc2c(c(N3CCNCC3)c1)OCCO2, the “activation” value is reported as -1.4%. For CC(C(O)c1ccccc1)N(C)C/C=C/c1ccccc1 (centres undefined), the “activation” value was 1.2%. With N#CCNCC#N the “activation” value was 2.32%. For Clc1cccc(N2CCNCC2)c1, the “activation” value was 1.76%. For [O]=[Cd], the “activation” value was 0.146%. In the case of Nc1n[nH]c(N)n1, the “activation” value is reported as 4.07% [at 78.8 µM]. With O=CNC(N1CCN(C(NC=O)C(Cl)(Cl)Cl)CC1)C(Cl)(Cl)Cl (centres undefined) the “activation” value was 0.38%. In the case of CCC(C)(C)c1cc(-n2nc3ccccc3n2)c(O)c(C(C)(C)CC)c1, the “activation” value is reported as -0.76% [at 78.8 µM]. In the case of CCN(Cc1ccc(Cl)nc1)/C(=C/[N+](=O)[O-])NC, the “activation” value is reported as -0.132%. With CCC(Cl)[N+](=O)[O-] (centres undefined) the “activation” value was -3.19% [at 78.8 µM]. With Cc1cc(C)c(C(=O)P(=O)(C(=O)c2c(C)cc(C)cc2C)c2ccccc2)c(C)c1 the “activation” value was 1.59%.

Assay: qHTS assay to identify small molecule agonists of the endoplasmic reticulum stress response signaling pathway - cell viability counter screen (AID 1159517; calls by dose curve; also: nearly all actives have a fitted effect of over 50% in size; also: potency is read from the fitted curve at half-maximal effect)
Details: ESRE-bla HeLa viability, CellTiter-Glo luminescence, 5 h; series mostly up to 61 µM; activity change, negative = cytotoxicity: at the top concentration
Summary of the method: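 In parallel with the ESRE reporter read, cytotoxicity was scored by CellTiter-Glo luminescence (30 min, room temperature) on HeLa ESRE-bla cells dosed for 5 hr.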
In the case of CCC(=O)c1ccccc1, the “activity change, negative = cytotoxicity” value is reported as 3.51%. For CNC(=O)N(C)c1nc2ccccc2s1, the “activity change, negative = cytotoxicity” value was 5.24%. For COc1ccc(C(=O)N2CCCC2=O)cc1, the “activity change, negative = cytotoxicity” value was 11.4%. For COC(=O)C(C)Oc1ccc(Oc2ccc(Cl)cc2Cl)cc1 (centres undefined), the “activity change, negative = cytotoxicity” value was -7.85%. For Clc1ccccc1N1CCNCC1, the “activity change, negative = cytotoxicity” value was -7.08%. With Fc1cc(Br)ccc1CBr the “activity change, negative = cytotoxicity” value was -8.82%. For CN/C(=N\[N+](=O)[O-])NCC1CCOC1 (centres undefined), the “activity change, negative = cytotoxicity” value was 0.934%. For CC(C1CC1)C(O)(Cn1cncn1)c1ccc(Cl)cc1 (centres undefined), the “activity change, negative = cytotoxicity” value was 0.191%. With C[N+](=O)[O-] the “activity change, negative = cytotoxicity” value was 15.6%. For Nc1c(Br)cc([N+](=O)[O-])cc1[N+](=O)[O-], the “activity change, negative = cytotoxicity” value was -1.14% [at 78.8 µM]. With CSc1ccc(C(=O)C(C)(C)N2CCOCC2)cc1 the “activity change, negative = cytotoxicity” value was -7.35%. With O=C(Oc1ccc(Br)cc1)N1CCN2CCC1CC2 the “activity change, negative = cytotoxicity” value was -12.8%. With COc1cc(OC)nc(NC(=O)NS(=O)(=O)c2ncccc2OCC(F)(F)F)n1 the “activity change, negative = cytotoxicity” value was 6.26%. For CCS(=O)(=O)CCSP(=O)(OC)OC, the “activity change, negative = cytotoxicity” value was -16%. For O=C1CN2CCOC2(c2ccccc2Cl)c2cc(Cl)ccc2N1 (centres undefined), the “activity change, negative = cytotoxicity” value was -7.2%. For O=[N+]([O-])c1ccc(CBr)cc1, the Potency was 27.2 µM (active). For CC1=NNC(=O)N(/N=C/c2cccnc2)C1, the “activity change, negative = cytotoxicity” value was 1.41%. For Cc1cccc(C#N)c1, the “activity change, negative = cytotoxicity” value was 6.85%. With C(CCOCC1CO1)COCC1CO1 (centres undefined) the “activity change, negative = cytotoxicity” value was 10.6%. In the case of CC1=C(C(=O)O)N2C(=O)[C@@H](N)[C@H]2SC1, the “activity change, negative = cytotoxicity” value is reported as 13.2% [at 28.5 µM]. In the case of CC1(C(=O)Nc2ccc(O)c(Cl)c2Cl)CCCCC1, the “activity change, negative = cytotoxicity” value is reported as -9.45%. In the case of CC1=C(C(=O)Nc2ccccc2)S(=O)(=O)CCO1, the “activity change, negative = cytotoxicity” value is reported as 9.91%. For CC(C)CC#N, the “activity change, negative = cytotoxicity” value was 9.71% [at 78.8 µM]. In the case of Cc1ccccc1CO[C@@H]1C[C@@]2(C(C)C)CC[C@]1(C)O2, the “activity change, negative = cytotoxicity” value is reported as -4.27%. For CCOP(=O)(OCC)OP(=O)(OCC)OCC, the “activity change, negative = cytotoxicity” value was 0.36%. With CC(=O)C(Cl)Cl the “activity change, negative = cytotoxicity” value was 5.58% [at 78.8 µM]. With CSc1nc(N=[N+]=[N-])nc(NC(C)C)n1 the “activity change, negative = cytotoxicity” value was -14.5%. For c1cc2c(c(N3CCNCC3)c1)OCCO2, the “activity change, negative = cytotoxicity” value was 24.9%. In the case of CC(C(O)c1ccccc1)N(C)C/C=C/c1ccccc1 (centres undefined), the “activity change, negative = cytotoxicity” value is reported as 1.02%. For N#CCNCC#N, the “activity change, negative = cytotoxicity” value was 4.26%. In the case of Clc1cccc(N2CCNCC2)c1, the “activity change, negative = cytotoxicity” value is reported as -8.79%. For [O]=[Cd], the “activity change, negative = cytotoxicity” value was -7.61%. With Nc1n[nH]c(N)n1 the “activity change, negative = cytotoxicity” value was -12.5% [at 78.8 µM]. For O=CNC(N1CCN(C(NC=O)C(Cl)(Cl)Cl)CC1)C(Cl)(Cl)Cl (centres undefined), the “activity change, negative = cytotoxicity” value was -0.466%. For CCC(C)(C)c1cc(-n2nc3ccccc3n2)c(O)c(C(C)(C)CC)c1, the “activity change, negative = cytotoxicity” value was 19.1% [at 78.8 µM]. In the case of CCN(Cc1ccc(Cl)nc1)/C(=C/[N+](=O)[O-])NC, the “activity change, negative = cytotoxicity” value is reported as -9.49%. In the case of CCC(Cl)[N+](=O)[O-] (centres undefined), the “activity change, negative = cytotoxicity” value is reported as -13.7% [at 78.8 µM]. For Cc1cc(C)c(C(=O)P(=O)(C(=O)c2c(C)cc(C)cc2C)c2ccccc2)c(C)c1, the “activity change, negative = cytotoxicity” value was 27.3%.

Assay: qHTS assay to identify small molecule antagonists of the retinoid-related orphan receptor gamma (ROR-gamma) signaling pathway - cell viability counter screen (AID 1159520); also: nearly all actives have a fitted effect of over 50% in size
Details: Tet-on RORgamma CHO cells viability, ATP luminescence, 16 h; series mostly up to 92.4 µM; activity, negative = cytotoxicity: at the top concentration
Summary of the method: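 Tet-on ROR gamma CHO cells were given compounds for 2 hr, then doxycycline hyclate at 1 uM final, and incubated 16 hr at 37 C. Viability was measured as ATP content by CellTiter-Glo luminescence.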
In the case of CCC(=O)c1ccccc1, the “activity, negative = cytotoxicity” value is reported as 5.42%. For CNC(=O)N(C)c1nc2ccccc2s1, the “activity, negative = cytotoxicity” value was -0.901%. For COc1ccc(C(=O)N2CCCC2=O)cc1, the “activity, negative = cytotoxicity” value was -0.932% [at 42.5 µM]. For COC(=O)C(C)Oc1ccc(Oc2ccc(Cl)cc2Cl)cc1 (centres undefined), the “activity, negative = cytotoxicity” value was -1.58%. With Clc1ccccc1N1CCNCC1 the “activity, negative = cytotoxicity” value was 4.82% [at 42.5 µM]. With Fc1cc(Br)ccc1CBr the “activity, negative = cytotoxicity” value was -3.93% [at 42.5 µM]. With CN/C(=N\[N+](=O)[O-])NCC1CCOC1 (centres undefined) the “activity, negative = cytotoxicity” value was 3.37%. With CC(C1CC1)C(O)(Cn1cncn1)c1ccc(Cl)cc1 (centres undefined) the “activity, negative = cytotoxicity” value was -3.41%. In the case of C[N+](=O)[O-], the “activity, negative = cytotoxicity” value is reported as 1.1%. In the case of Nc1c(Br)cc([N+](=O)[O-])cc1[N+](=O)[O-], the “activity, negative = cytotoxicity” value is reported as -16.5%. In the case of CSc1ccc(C(=O)C(C)(C)N2CCOCC2)cc1, the “activity, negative = cytotoxicity” value is reported as -1.16%. In the case of O=C(Oc1ccc(Br)cc1)N1CCN2CCC1CC2, the “activity, negative = cytotoxicity” value is reported as 5.24%. In the case of COc1cc(OC)nc(NC(=O)NS(=O)(=O)c2ncccc2OCC(F)(F)F)n1, the “activity, negative = cytotoxicity” value is reported as 8.3%. For CCS(=O)(=O)CCSP(=O)(OC)OC, the “activity, negative = cytotoxicity” value was -8.11%. For O=C1CN2CCOC2(c2ccccc2Cl)c2cc(Cl)ccc2N1 (centres undefined), the “activity, negative = cytotoxicity” value was -4.19% [at 42.5 µM]. In the case of O=[N+]([O-])c1ccc(CBr)cc1, the “activity, negative = cytotoxicity” value is reported as -7.92%. With CC1=NNC(=O)N(/N=C/c2cccnc2)C1 the “activity, negative = cytotoxicity” value was 6.25%. With Cc1cccc(C#N)c1 the “activity, negative = cytotoxicity” value was 3.41%. For C(CCOCC1CO1)COCC1CO1 (centres undefined), the “activity, negative = cytotoxicity” value was 4.25%. Work on CC1=C(C(=O)O)N2C(=O)[C@@H](N)[C@H]2SC1 yielded an activity, negative = cytotoxicity of 0.102% [at 19 µM]. In the case of CC1(C(=O)Nc2ccc(O)c(Cl)c2Cl)CCCCC1, the “activity, negative = cytotoxicity” value is reported as -8.85%. In the case of CC1=C(C(=O)Nc2ccccc2)S(=O)(=O)CCO1, the “activity, negative = cytotoxicity” value is reported as -0.13%. For CC(C)CC#N, the “activity, negative = cytotoxicity” value was 4.14%. In the case of Cc1ccccc1CO[C@@H]1C[C@@]2(C(C)C)CC[C@]1(C)O2, the “activity, negative = cytotoxicity” value is reported as -2.37%. In the case of CCOP(=O)(OCC)OP(=O)(OCC)OCC, the “activity, negative = cytotoxicity” value is reported as 2.6%. For CC(=O)C(Cl)Cl, the “activity, negative = cytotoxicity” value was 4.49%. With CSc1nc(N=[N+]=[N-])nc(NC(C)C)n1 the “activity, negative = cytotoxicity” value was -17.3%. In the case of c1cc2c(c(N3CCNCC3)c1)OCCO2, the “activity, negative = cytotoxicity” value is reported as 1.08% [at 42.5 µM]. For CC(C(O)c1ccccc1)N(C)C/C=C/c1ccccc1 (centres undefined), the “activity, negative = cytotoxicity” value was -7.16% [at 42.5 µM]. With N#CCNCC#N the “activity, negative = cytotoxicity” value was -1.58%. For Clc1cccc(N2CCNCC2)c1, the “activity, negative = cytotoxicity” value was -0.714% [at 42.5 µM]. For [O]=[Cd], the “activity, negative = cytotoxicity” value was 0.546%. With Nc1n[nH]c(N)n1 the “activity, negative = cytotoxicity” value was -14.1%. In the case of O=CNC(N1CCN(C(NC=O)C(Cl)(Cl)Cl)CC1)C(Cl)(Cl)Cl (centres undefined), the “activity, negative = cytotoxicity” value is reported as -1.51%. With CCC(C)(C)c1cc(-n2nc3ccccc3n2)c(O)c(C(C)(C)CC)c1 the “activity, negative = cytotoxicity” value was 5.32%. In the case of CCN(Cc1ccc(Cl)nc1)/C(=C/[N+](=O)[O-])NC, the “activity, negative = cytotoxicity” value is reported as 4.03% [at 42.5 µM]. With CCC(Cl)[N+](=O)[O-] (centres undefined) the “activity, negative = cytotoxicity” value was -2.64%. With Cc1cc(C)c(C(=O)P(=O)(C(=O)c2c(C)cc(C)cc2C)c2ccccc2)c(C)c1 the “activity, negative = cytotoxicity” value was -0.146%.
